Consider one compound from PubChem BioAssay (NCATS).

Assay [1] can be described thus: AP1 Signaling Pathway (AID 357; active = well fitted curve in either direction with a large enough effect, not every such curve was filed as active;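 note: ME-180 reporter cells stimulated with EGF at its EC50 level; % is set by controls: 0 for no effect and ±100 for the full control effect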). To be noted: ME-180 AP-1-bla reporter, EGF-induced, beta-lactamase ratio, 5 h; at 38 µM (top of the series). An outline of the steps:
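AP-1-bla ME-180 cells, Opti-MEM + 0.5% dialyzed FBS, plated overnight 37 °C. Cpd titration + EC50 EGF, 5 h 37 °C. CCF4 2.5 h RT; ex 405, em 460/530 ratio → %activity, AC50.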

Assay [2] has as its target Cytochrome P450 1A2 (Homo sapiens) (UniProt P05177). The experiment in a line: p450-cyp1a2 (AID 410; calls by dose curve;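 note: -100% = full effect of reference inhibitor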). The note with it: recombinant CYP1A2, luciferin-ME demethylation, luminescence; series mostly up to 57 µM. Summed up: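 Luminescent demethylation readout: Luciferin-ME (100uM, equal to Km) turned over by 20nM CYP1A2 for 60 min at room temperature after NADPH regeneration addition, following 10 min compound preincubation. Normalization used 57 uM furafylline as full inhibition.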

Assay [3] is described as follows: NFAT Signaling Pathway (AID 444; active = well fitted curve in either direction with a large enough effect, not every such curve was filed as active;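 note: carbachol stimulus at about its EC50 of 1 µM final; % is set by controls: 0 for no effect and ±100 for the full control effect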). The note with it: Jurkat NFAT-bla M1, carbachol, beta-lactamase ratio, 5 h; at 38 µM (top of the series). Summed up: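 Read-out: CCF4 FRET ratio (460 nm/530 nm) after 1 h RT dye loading, used for %activity and AC50 from titration series. Cells: Jurkat NFAT-β-lactamase/M1 line, treated with compound plus 1 uM carbachol for 5 h, 37 °C.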

Assay [4] is described as follows: Stat Signaling Pathway (AID 446; active = well fitted curve in either direction with a large enough effect, not every such curve was filed as active;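 note: ME-180 cervical cancer cells given 40 pM IL-6 alongside compound; SIE-controlled beta-lactamase reporter measured as 460/530 nm FRET emission ratio; % is set by controls: 0 for no effect and ±100 for the full control effect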). The note with it: ME-180 (cervical carcinoma) SIE beta-lactamase reporter, IL-6 stimulated, 5 h; at 38 µM (top of the series). Summed up: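 Emission at 460 and 530 nm (excitation 405 nm) reports SIE-controlled beta-lactamase in ME-180 cells. Cells received compound with 40 pM IL-6 for 5 hrs at 37 C; data scaled between 300 pM IL-6 and 125 nM JAK-inhibitor controls.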

Assay [5] deals with Glucocorticoid receptor (Homo sapiens) (UniProt P04150). The assay is described as follows: GR-GFP Redistribution (AID 450;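 active = compounds whose dose series gives a full or clear partial fitted curve of increased nuclear translocation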; note: potency is the fitted concentration of half-maximal effect). To be noted: U2OS GR-GFP nuclear translocation, laser cytometry, 2 h.
Sequence of Glucocorticoid receptor (Homo sapiens) (P04150 whole entry, looked up): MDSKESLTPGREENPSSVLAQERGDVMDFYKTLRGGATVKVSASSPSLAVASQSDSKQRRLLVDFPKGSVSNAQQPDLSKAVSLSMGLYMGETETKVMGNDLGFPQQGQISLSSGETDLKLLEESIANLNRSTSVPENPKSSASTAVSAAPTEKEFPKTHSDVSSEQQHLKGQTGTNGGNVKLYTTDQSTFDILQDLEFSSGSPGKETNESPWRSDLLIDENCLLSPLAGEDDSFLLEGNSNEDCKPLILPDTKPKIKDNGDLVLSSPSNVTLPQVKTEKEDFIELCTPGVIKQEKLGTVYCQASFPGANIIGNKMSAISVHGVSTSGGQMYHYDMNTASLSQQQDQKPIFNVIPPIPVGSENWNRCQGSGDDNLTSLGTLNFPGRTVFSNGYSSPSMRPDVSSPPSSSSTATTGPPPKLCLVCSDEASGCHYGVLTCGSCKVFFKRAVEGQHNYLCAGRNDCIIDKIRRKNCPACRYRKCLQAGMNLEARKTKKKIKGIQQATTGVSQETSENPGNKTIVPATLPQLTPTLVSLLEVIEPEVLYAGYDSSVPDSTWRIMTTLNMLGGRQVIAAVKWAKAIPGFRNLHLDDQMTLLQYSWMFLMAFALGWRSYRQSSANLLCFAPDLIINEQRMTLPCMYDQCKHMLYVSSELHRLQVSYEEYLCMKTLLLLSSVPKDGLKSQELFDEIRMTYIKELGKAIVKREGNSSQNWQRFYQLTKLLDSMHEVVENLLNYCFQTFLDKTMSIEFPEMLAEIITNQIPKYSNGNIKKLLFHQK
The target is the same in assay [6]. The experiment in a line: GR-EFC Redistribution (AID 451; calls by dose curve; note: potency is the fitted concentration of half-maximal effect). To be noted: CHO-K1 GR-EFC translocation, beta-gal luminescence, 2 h. Summed up:
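Translocation of GR-ED fusion to nuclear EA restores b-gal, read by luminescence after 1 h room-temperature detection. Engineered CHO-K1 biosensor cells, 1,000/well, exposed 2 h at 37 C to titrations up to 46 uM final.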

Assay [7] deals with 3',5'-cyclic-AMP phosphodiesterase 4B (Homo sapiens) (UniProt Q07343). The assay is described as follows: qHTS Assay for Inhibitors of PDE-IV (AID 607; active = well fitted activation curve with a large enough effect in the main read-out, with a control signal flat, not every such curve was filed as active; note: % of control where 0% means no effect). The note with it: HEK293 ACTOne CNG channel cells, membrane potential fluorescence; series mostly up to 22.9 µM. An outline of the steps: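 The readout is membrane depolarisation from a cAMP-sensing CNG channel, detected with a potential dye at ex 535/em 590. Cells were HEK293-derived (endogenous PDE-IV) at 1000 cells/well, titrated up to 22.9 uM final.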
Sequence of 3',5'-cyclic-AMP phosphodiesterase 4B (Homo sapiens) (Q07343 whole entry, looked up): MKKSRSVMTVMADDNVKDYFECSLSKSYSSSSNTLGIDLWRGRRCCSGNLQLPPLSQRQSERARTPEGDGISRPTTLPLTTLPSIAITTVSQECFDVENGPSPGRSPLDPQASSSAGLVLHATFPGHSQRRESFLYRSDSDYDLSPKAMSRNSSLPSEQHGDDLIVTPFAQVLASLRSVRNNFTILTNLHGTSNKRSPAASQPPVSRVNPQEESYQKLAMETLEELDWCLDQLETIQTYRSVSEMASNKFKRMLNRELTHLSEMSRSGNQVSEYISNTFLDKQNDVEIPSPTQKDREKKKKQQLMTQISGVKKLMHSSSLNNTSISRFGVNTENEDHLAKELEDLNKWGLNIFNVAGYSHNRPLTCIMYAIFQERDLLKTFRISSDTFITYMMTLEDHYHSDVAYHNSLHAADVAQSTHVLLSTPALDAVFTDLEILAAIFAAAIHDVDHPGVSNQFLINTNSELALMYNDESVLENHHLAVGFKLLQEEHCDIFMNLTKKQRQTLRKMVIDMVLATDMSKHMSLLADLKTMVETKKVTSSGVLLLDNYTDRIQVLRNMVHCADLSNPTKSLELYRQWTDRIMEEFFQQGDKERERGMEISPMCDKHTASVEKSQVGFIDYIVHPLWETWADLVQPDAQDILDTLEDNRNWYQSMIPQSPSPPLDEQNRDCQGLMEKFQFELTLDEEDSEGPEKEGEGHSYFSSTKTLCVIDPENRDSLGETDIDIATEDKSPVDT

Assay [8] concerns the target Guanine nucleotide-binding protein G(i) subunit alpha-1 (Homo sapiens) (UniProt P63096). The assay is described as follows: qHTS Assay for Inhibitors of RGS12 GoLoco Motif Activity (Green Fluorophore) (AID 879).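 Note: 0% = labeled peptide with Gαi1 and full inhibition = labeled peptide alone without protein; negative values mean loss of peptide binding seen as reduced polarization.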 The note with it: Galphai1/FITC-RGS12 GoLoco peptide, fluorescence polarization; series mostly up to 57.1 µM. Summed up:
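A drop in FITC polarization marked displacement of the FITC-tagged RGS12 GoLoco peptide (10 nM) from Gαi1 (50 nM). Compounds were incubated 10 min at room temperature in Tris pH 7.5 buffer containing 150 mM NaCl, 0.1 mM GDP and 0.05% NP40; unlabeled peptide titration served as control.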
(In qHTS, concentration-response curves come from the screen itself.)

A short description of assay [9]: qHTS Assay for Identification of Small Molecule Agonists for Thrombopoietin (TPO) Signaling Pathway (AID 917). Note: % is set by controls: 0 for no effect and ±100 for the full control effect. To be noted: TPO signaling pathway reporter cells, agonist qHTS, stimulated with TPO at its EC50; series mostly up to 38.5 µM. Summed up: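 Quantitative HTS for pathway activators: compounds were pin-transferred onto IL-3-starved Ba/F3 cells expressing human TPO receptor, TPO was added at its EC50 (26 pM final), and after 24 hrs at 37 C reporter luciferase was measured.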

The target of assay [10] is Muscarinic acetylcholine receptor M1 (Rattus norvegicus) (UniProt P08482). The experiment in a line: qHTS Assay for Antagonists of Acetylcholine Muscarinic M1 Receptor: Measurement of IP-One Response (AID 944). Note: nearly all actives have a fitted effect of over 75% in size. To be noted: CHO-M1 cells, IP-One HTRF, antagonist mode; series mostly up to 46.1 µM. An outline of the steps:
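IP1 accumulation measured via TR-FRET between d2-IP1 and Eu-cryptate anti-IP1 antibody after carbachol (200 nM, EC80) stimulation for 30 min; rat M1-transfected CHO cells received compound 10 min before agonist.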

Assay [11] addresses Pyruvate kinase (Leishmania mexicana) (UniProt Q27686). The assay is described as follows: qHTS Validation Assay for Inhibitors of Leishmania Mexicana Pyruvate Kinase (AID 945).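 Note: 0% = DMSO only neutral control wells.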 To be noted: purified L. mexicana pyruvate kinase, enzyme activity, E451W mutant enzyme; series mostly up to 57.5 µM. Summed up:
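Luminescent ATP detection (PKLight) after a 1 h room-temperature reaction of 0.2 nM LmPYK E451W mutant with 0.5 mM PEP and 0.1 mM ADP at pH 7.2. Activity is normalized to DMSO-only control wells.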

Assay [12] deals with Alpha-galactosidase A (Homo sapiens) (UniProt P06280). The assay is described as follows: Counterscreen for Glucocerebrosidase Inhibitors: qHTS Assay for Human alpha-Galactosidase at pH 4.5 (AID 992). Note: 0% is about no effect. The note with it: purified enzyme, fluorogenic substrate; series mostly up to 76.9 µM. Summed up: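 Fluorogenic 4-MU alpha-D-galactoside (80 uM) hydrolysis, 2 nM enzyme, pH 4.5 citrate buffer + 0.005% Tween-20; 20 min RT; NaOH/glycine pH 10 stop; Ex365/Em440. Compounds titrated 0.7 nM–77 uM; Hill-equation AC50.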
Sequence of Alpha-galactosidase A (Homo sapiens) (P06280 whole entry, looked up): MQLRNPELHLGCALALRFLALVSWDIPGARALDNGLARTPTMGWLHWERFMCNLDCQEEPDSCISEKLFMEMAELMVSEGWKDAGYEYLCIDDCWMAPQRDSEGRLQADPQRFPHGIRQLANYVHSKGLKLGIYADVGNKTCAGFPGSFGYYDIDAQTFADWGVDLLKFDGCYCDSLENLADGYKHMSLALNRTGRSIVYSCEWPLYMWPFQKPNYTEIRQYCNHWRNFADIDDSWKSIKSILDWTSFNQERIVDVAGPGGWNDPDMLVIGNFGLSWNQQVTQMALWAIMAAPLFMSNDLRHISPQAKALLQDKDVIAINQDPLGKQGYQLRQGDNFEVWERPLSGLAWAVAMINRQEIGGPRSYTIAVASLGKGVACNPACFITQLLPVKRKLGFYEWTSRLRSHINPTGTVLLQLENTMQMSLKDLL
In general terms: Counterscreens check selectivity or assay interference.

A short description of assay [13]: Validation of Assay for Modulators of Lamin A Splicing (AID 1459; active = well fitted curve in the direction sought with a large enough effect in the signal ratio; the % refers to the signal ratio;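 note: cells exposed to compound for two days before reading; 0% is about no effect; ratio rise marks activators and ratio drop marks inhibitors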). To be noted: Lamin A splicing dual RFP/GFP fluorescence reporter; series mostly up to 9.22 µM. An outline of the steps:
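Splicing correction is reported by an EGFP-containing lamin A minigene in stably transfected S3 HeLa cells, while DsRed2 controls for viability and nonspecific signal. Cells are exposed to compounds for 48 hrs before the GFP over RFP ratio is taken.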

The nature of assay [14]: qHTS Assay for Lipid Storage Modulators (AID 1519; calls by dose curve). The note with it: Drosophila S3 cells, BODIPY lipid droplet/cell ratio, laser cytometry, cells loaded with oleic acid. Summed up: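 Cells seeded at 5,000 per well were treated with compounds over a concentration series and loaded with oleic acid (400 uM, as added). Lipid droplet fluorescence (488 nm excitation, 500-530 nm channel) was read by laser-scanning cytometry and normalized to 20 uM Triacsin C.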

A short description of assay [15]: Counterscreen for APE1 Inhibitors: Fluorescent Dye Displacement Validation Assay (AID 1707).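 Note: plate controls were ThO with dsDNA and no compound for no effect and ThO without dsDNA for full effect.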 To be noted: fluorescent dye displacement from DNA; series mostly up to 57.1 µM. An outline of the steps: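 Endpoint fluorescence read at 480 nm excitation / 540 nm emission; DNA-binding compounds lower signal by displacing 250 nM Thiazole Orange from 50 nM dsDNA containing a tetrahydrofuran abasic site, Tris-HCl pH7.5 buffer with NaCl and MgCl2.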

Assay [16] deals with Endonuclease 4 (Escherichia coli (strain K12)) (UniProt P0A6C1). The assay is described as follows: Counterscreen for APE1 Inhibitors: qHTS Validation Assay for Inhibitors of Endonuclease IV (AID 1708). Note: % is set by controls: 0 for no effect and ±100 for the full control effect. To be noted: E. coli endonuclease IV, DNA cleavage fluorescence; series mostly up to 57.1 µM. Summed up:
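Incision of a double-stranded 50 nM TAMRA/BHQ-2 abasic substrate was followed kinetically (525/598 nm, reads every 60 s) after 15 min enzyme–compound preincubation with 2 nM EndoIV in pH 7.5 Tris buffer with MgCl2, DTT and Tween-20; concentration-response format.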

Assay [17] can be described thus: qHTS for differential inhibitors of proliferation of Plasmodium falciparum line 7G8 (AID 1815).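 Note: parasite growth measured after three days of incubation; plate controls were vehicle wells for no effect and reference inhibitor wells for full effect.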 To be noted: Plasmodium falciparum 7G8 proliferation inhibition; series mostly up to 28.7 µM.
Assay [18] can be described thus: qHTS for differential inhibitors of proliferation of Plasmodium falciparum line GB4 (AID 1816).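 Note: parasite growth measured after 72 h incubation; 0% = vehicle DMSO and -100% = reference inhibitor.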 The note with it: Potency: Plasmodium falciparum GB4 proliferation inhibition; series mostly up to 28.7 µM.

Molecules are shown by their SMILES. Results filed as inconclusive are left out. Calls of active or inactive are those of the source. Unless noted, calls come from the whole dose curve; as a rule, active = well fitted curve in the direction sought with a large enough effect; inconclusive = small, poorly fitted or top-dose-only effect, or another doubt; inactive = no such curve, though single readings can be large; an effect the other way counts as inactive or inconclusive.

Sequence of Muscarinic acetylcholine receptor M1 (Rattus norvegicus) (P08482 whole entry, looked up): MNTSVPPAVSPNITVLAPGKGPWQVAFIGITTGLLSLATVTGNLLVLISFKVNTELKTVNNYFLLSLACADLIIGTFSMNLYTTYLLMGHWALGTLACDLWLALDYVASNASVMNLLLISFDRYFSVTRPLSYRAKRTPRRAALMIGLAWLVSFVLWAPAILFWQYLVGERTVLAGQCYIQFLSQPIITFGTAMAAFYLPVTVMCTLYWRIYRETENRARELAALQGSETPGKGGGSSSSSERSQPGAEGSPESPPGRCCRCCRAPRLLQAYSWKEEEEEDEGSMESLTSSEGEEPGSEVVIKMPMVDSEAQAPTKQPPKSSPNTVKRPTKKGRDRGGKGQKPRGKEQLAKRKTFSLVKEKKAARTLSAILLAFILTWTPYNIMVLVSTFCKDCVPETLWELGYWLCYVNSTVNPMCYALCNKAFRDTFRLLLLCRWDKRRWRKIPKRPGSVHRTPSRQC
Sequence of Guanine nucleotide-binding protein G(i) subunit alpha-1 (Homo sapiens) (P63096 whole entry, looked up): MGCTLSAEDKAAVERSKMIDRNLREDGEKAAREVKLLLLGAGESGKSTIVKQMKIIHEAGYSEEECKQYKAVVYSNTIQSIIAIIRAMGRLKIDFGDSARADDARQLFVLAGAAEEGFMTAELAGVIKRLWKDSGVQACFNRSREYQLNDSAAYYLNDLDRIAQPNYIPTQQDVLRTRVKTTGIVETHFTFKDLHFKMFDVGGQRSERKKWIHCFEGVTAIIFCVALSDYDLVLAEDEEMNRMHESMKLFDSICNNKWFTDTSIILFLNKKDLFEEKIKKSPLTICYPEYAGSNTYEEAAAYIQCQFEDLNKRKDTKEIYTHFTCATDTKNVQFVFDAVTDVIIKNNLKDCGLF
Sequence of Pyruvate kinase (Leishmania mexicana) (Q27686 2-499 E452W): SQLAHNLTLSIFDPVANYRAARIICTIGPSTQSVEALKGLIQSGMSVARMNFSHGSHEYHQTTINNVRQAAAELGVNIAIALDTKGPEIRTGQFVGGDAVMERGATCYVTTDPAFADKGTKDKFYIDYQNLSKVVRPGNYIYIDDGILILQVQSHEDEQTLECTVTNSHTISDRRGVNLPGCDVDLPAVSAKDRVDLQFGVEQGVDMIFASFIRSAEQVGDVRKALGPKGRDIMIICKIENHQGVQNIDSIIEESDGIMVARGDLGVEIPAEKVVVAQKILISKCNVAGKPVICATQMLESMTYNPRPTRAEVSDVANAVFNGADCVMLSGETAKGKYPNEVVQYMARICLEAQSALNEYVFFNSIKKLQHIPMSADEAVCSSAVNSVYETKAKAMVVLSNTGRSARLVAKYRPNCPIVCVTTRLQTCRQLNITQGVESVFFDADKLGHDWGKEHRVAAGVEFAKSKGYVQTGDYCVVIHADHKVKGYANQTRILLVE
Sequence of Cytochrome P450 1A2 (Homo sapiens) (P05177 whole entry, looked up): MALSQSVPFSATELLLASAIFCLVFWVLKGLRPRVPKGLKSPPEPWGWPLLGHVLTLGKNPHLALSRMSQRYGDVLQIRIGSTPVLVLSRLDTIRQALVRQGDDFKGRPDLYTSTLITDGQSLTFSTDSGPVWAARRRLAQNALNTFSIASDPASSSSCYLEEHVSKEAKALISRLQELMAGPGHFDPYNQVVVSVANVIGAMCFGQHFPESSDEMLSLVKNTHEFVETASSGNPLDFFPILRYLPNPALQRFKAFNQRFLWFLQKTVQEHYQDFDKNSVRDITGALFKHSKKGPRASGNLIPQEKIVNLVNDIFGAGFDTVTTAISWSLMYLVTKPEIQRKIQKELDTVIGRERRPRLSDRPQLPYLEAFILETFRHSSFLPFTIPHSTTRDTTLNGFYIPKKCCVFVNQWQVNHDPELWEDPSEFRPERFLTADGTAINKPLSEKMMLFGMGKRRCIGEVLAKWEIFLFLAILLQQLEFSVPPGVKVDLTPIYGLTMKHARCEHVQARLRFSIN

In the case of `Cc1cccc(C)c1NC(=O)C[N+](C)(C)C`, the values for the activity change, negative = inhibition in [1], in assay [3] and in [14] (at 57.5 µM (top of the series)) were 0.892% (inactive), 11.6% (inactive) and -1.34% (inactive), respectively. Moreover, the Potency result in assay [2], in assay [7], in assay [9], in assay [10], in [11] and in assay [15] was “inactive” throughout. Moreover, the Potency entry in assay [16], in [17] and in [18] was “inactive” in each case. In addition, the activity, negative = inhibition in assay [4] is 8.11% (inactive). Moreover, the Potency in assay [5] and in [6] was > 46 µM (inactive) each time. The compound was called inactive in assay [8], in [12] and in assay [13]. Moreover, the max response in assay [14] (measured here: cell count channel max response) was -10.6%; in assay [14] (measured here: lipid channel max response), -11.6%.
